An excerpt weighted towards active compounds, which were near 21% of everything screened.
Pf growth 96h: P. falciparum growth inhibition at 96 hours | P. falciparum luciferase reporter growth, 96 h | 6.9% of 320,000 active | Potency, µM (top dose mostly 28.7 µM), without a hit: top-dose activity change, negative = inhibition, hits mostly inhibitors; note: potency is the fitted concentration of half-maximal effect; % is set by controls: 0 for no effect and ±100 for the full control effect
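Readout is luminescence from an integrated firefly luciferase in P. falciparum. Red cells, 2% hematocrit and 0.05% parasitemia final, were cultured with compound through two parasite generations (96 hours) at 37 C, 5% CO2.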
Sm TGR inh: inhibitors of Schistosoma mansoni thioredoxin glutathione reductase; purified TGR, DTNB reduction, TNB absorbance 405 nm; Potency, µM (doses to about 114 µM), without a hit: top-dose activity change, negative = inhibition, usual class: inhibitors; 3% of 360,000 active; AID 485364; note: potency is the fitted concentration of half-maximal effect; % is set by controls: 0 for no effect and ±100 for the full control effect; nearly all actives have a fitted effect of over 60% in size
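TGR 20 nM + NADPH 100 uM (dispensed conc.), cpd preinc 15 min RT; start with NADPH (500 uM addition) then DTNB (15 mM addition). Kinetic TNB absorbance, 405 nm filter. Four-parameter Hill fit across titration.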
Shiga toxin inh: blocks Shiga toxin action in Vero cells; Vero cells, Shiga toxin protein synthesis inhibition reporter; inhibition, % at 38.7 µM; 9.2% of 290,000 active; in the data active = inhibition mostly above about 28%, no sharp cut-off; inactive = mostly below about 43%; note: 0% is about no effect
Pf growth 48h: P. falciparum growth inhibition at 48 hours (one generation). P. falciparum luciferase growth in erythrocytes, 48 h. Potency, µM (top dose mostly 28.7 µM), without a hit: at the top dose activity change, negative = inhibition, hits mostly inhibitors. 5.9% of 310,000 active; note: potency is the fitted concentration of half-maximal effect; % is set by controls: 0 for no effect and ±100 for the full control effect
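Firefly luciferase activity from engineered P. falciparum reports growth; inhibitors lower the luminescent signal. Cultures contained 2% hematocrit erythrocytes at 0.1% final parasitemia.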
Cycloheximide cs: affects cycloheximide protein synthesis inhibition readout, counter-screen | max response, % | 12% of 300,000 active | cell reporter, cycloheximide protein synthesis inhibition counterscreen; in the data active = max response mostly above about 13%, no sharp cut-off; inactive = mostly below about 14%; note: read at 38.3 µM for the half of the compounds with a filed dose; 0% is about no effect
NS1 function inh: inhibitors of influenza NS1 protein function; Potency, µM (titrated, usually from 46.1 µM), for the others: top-dose activity, positive = more growth; 0.4% of 270,000 active; AID 2326; calls by dose curve; note: potency is the fitted concentration of half-maximal effect; actives are rising curves; nearly all actives have a fitted effect of over 50% in size
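A cell-based growth assay was used: compounds that relieve NS1-induced slow growth of budding yeast raise OD600. Assay medium was yeast nitrogen base with ammonium sulphate and -URA supplement, pH 6.0, with 2% galactose.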
Active calls of the source: *; i = inactive; ? = inconclusive; / = not tested or not shown; ! = a repeat was not active; [ ] = remark or other dose. Unless noted, calls come from the whole dose curve; as a rule, active = well fitted curve in the direction sought with a large enough effect; inconclusive = small, poorly fitted or top-dose-only effect, or another doubt; inactive = no such curve, though single readings can be large; an effect the other way counts as inactive or inconclusive.

SMILES	Pf growth 96h	Sm TGR inh	Shiga toxin inh	Pf growth 48h	Cycloheximide cs	NS1 function inh
CCOC(=O)CC(NC(=O)c1ccco1)c1ccc(C)cc1 (stereo not drawn)	6.6µM*	-4%	12	3%	-1	-3%
CS(=O)(=O)Nc1ccc(-c2nc3ccccc3s2)cc1	/	6%	/	/	/	/
COc1ccc(-c2cc(C(=O)N(C)Cc3cccc(OC)c3OC)c3ccccc3n2)cc1OC	?	-6%	-7	9.3µM*	0	-1%
Fc1cc(Br)ccc1NC(=S)NCCc1ccccc1	74%	1%	139*	65%	46*	-111%
Cc1ccc(CNC(=O)C2CC3Cn4c(nc5cc(C)c(C)cc54)C3N2C)o1 (stereo not drawn)	32%	0%	-3	-28%	-4	4%
O=C(O)C1C2CCC(C2)C1C(=O)NCCCn1ccnc1 (stereo not drawn)	105%	-25%	18	11%	-2	-10%
CCOC(=O)CNc1nc(Cl)nc(NC(C)(C)C)n1	13µM*	-1%	16	2%	8	/
CC1C(=O)N2CCCc3cc(NC(=O)C(=O)NCCc4ccccc4)cc1c32 (stereo not drawn)	13µM*	14%	/	?	/	/
CCC(C)Sc1cccc(-c2nc3ccc(Cl)cn3c2NCc2ccccc2)c1 (stereo not drawn)	10µM*	-7%	/	9.3µM*	/	/
C=CCn1c(NC(=O)c2ccc(C)cc2)nc2ccccc21	-51%	22%	42	?	16*	4%
COc1cccc(NC(=O)C(=O)N2CCOCC2)c1	1%	-23%	50*	i	41*	10%
COCCn1c(SCC(=O)c2ccccc2)nc2cc(C(=O)NC3CCCC3)ccc2c1=O	/	2%	/	/	/	/
O=C(Nc1ccc(F)cc1)N1CCCCCC1	-20%	-13%	31*	3%	15*	0%
CN(C(=O)c1ccc(NC(=O)Cc2cccc(NC(=O)C3CCN(C(=O)CCc4ccccc4)CC3)c2)cc1)C1CCCC1	1.9µM*	-2%	/	9.3µM*	/	/
CCC(C)(C)NC(=O)C(c1cccnc1)N(C(=O)c1csnn1)c1ccccc1 (stereo not drawn)	2%	12%[57.1 µM]	16	25%	6	-6%
COCCNC(=O)COC(=O)CSCc1nc2ccccc2s1	11%	-4%	37	1%	3	0%
Cc1cccc(N2C(=O)SC(N(C)c3ccccc3)C2=O)c1 (stereo not drawn)	26%	0%	12	-7%	12	-7%
CCOc1cc(CNC(=O)c2ccc3c(c2)N(C)C(=O)C2CCCCN32)cc(OCC)c1OCC (stereo not drawn)	/	5%	/	/	/	/
O=C(OCc1ccccc1)/C(=C/c1cccc2ccccc12)NC(=O)c1ccccc1	?	5%	17	6.6µM*	0	1%
COc1ccc(S(=O)(=O)Nc2ccc3c(c2)N(C(C)=O)CCC3)cc1F	/	1%	/	/	/	/
C=CCn1cc(CN2CCC(C(=O)Nc3cccc(-c4cccc(F)c4)c3)CC2)c(C)n1	?	5%	-2	15µM*	-2	-2%
COc1cccc(-c2ncc3ccccc3c2COC(=O)CCC(=O)O)c1	?	-15%	/	1%	/	/
CCOc1c2ccc(C(=O)NCC34CC5CC(CC(C5)C3)C4)cc2nn1CC	?	4%	-4	-33%	2	11%
CCC(C)c1ccc(OCc2ccc(C(=O)O)o2)cc1 (stereo not drawn)	-9%	-17%	105*	325%	71*	-41%
COc1cccc(CNC(=O)CCS(=O)(=O)c2cccs2)c1	58%	-31%	-12	28%	9	15%
SMILES	Pf growth 96h	Sm TGR inh	Shiga toxin inh	Pf growth 48h	Cycloheximide cs	NS1 function inh
CCNc1nc(NCC)n2c(SCC(=O)Nc3ccc(C(F)(F)F)cc3[N+](=O)[O-])nnc2n1	?	-26%	-3	?	-2	5%
CC1CC1C(=O)NCCc1ccc(Cl)cc1 (stereo not drawn)	-17%	1%	27	-25%	17	3%
Cn1cc(CN(Cc2ccccc2)C[C@@H]2CCC(=O)N2)c(-c2ccccc2F)n1	?	-6%[57.1 µM]	-1	-28%	5	-5%
O=C(O)c1ccc(N=Cc2nc(-c3ccco3)oc2O)cc1	?	-28%	-4	8%	0	/
CC(C)Cn1c(C(C)C)nc([N+](=O)[O-])c1S(=O)(=O)c1ccc(F)cc1	?	1.8µM*	-8	10µM*	-5	-18%
C=CCc1c(C)nc2cc(-c3ccc(C)cc3)[nH]n2c1=O	0%	9%	72*	67%	54*	15%
CC(C)(O)c1cc(=O)sc2nc3ccccc3n12	?	-12%	70*	403%	32*	-9%
CCOc1ccc2cc(C(=O)NCc3ccccc3)c(=N)oc2c1	12%	-22%	28	23%	7	2%
COc1ccc(C(c2nnnn2C2CCCC2)N2CCC(C)CC2)c(OC)c1 (stereo not drawn)	3%	-1%	-12	12µM*	-2	-18%
CC1Cc2ccccc2N1Cc1nc2cc(Cl)ccc2c(=O)[nH]1 (stereo not drawn)	?	-7%	-6	/	-3	11%
O=C(NCc1ccccc1)C1COc2ccccc2O1 (stereo not drawn)	34%	-7%	59*	121%	19*	1%
O=C(CNS(=O)(=O)c1ccc(Br)cc1)N1CCN(c2ccc(F)cc2)CC1	13µM*	-14%	3	?	-1	-3%
CC(C)c1ccc(N=C2N=C(N)c3ccccc32)cc1	140%	-4%	118*	33%	80*	-7%
CC1CC(OC(=O)c2ccccc2)(c2ccccc2)C(C)CN1C (stereo not drawn)	?	34%	-9	6.6µM*	-3	-2%
CCOC(=O)C1=NN(c2ccccc2C)C2=NC(C)=C(C(=O)OC)C(c3cccc(OC)c3)N12 (stereo not drawn)	?	-2%	4	-3%	8	-28%
O=C(C[N+]1(CC#Cc2ccccc2)CCOCC1)c1ccc(Cl)cc1	40%	?	6	?	8	/
O=C(OCC(=O)N1CCc2ccccc2C1)c1cccnc1Cl	14%	3%	114*	12%	36*	/
C[C@@H](C(=O)NC1CCCCC1)N1C(=O)N2CCc3c([nH]c4ccccc34)[C@@]2(C)C1=O	?	5%	3	45%	-3	-1%
CCc1ccccc1N1CCN(S(=O)(=O)c2cc(OC)ccc2OC)CC1	10µM*	2%	-7	-12%	-1	-9%
O=C(NNC(=S)NC(=O)c1sc2ccccc2c1Cl)c1ccc(Cl)cc1	36%	3%	12	10%	14*	-10%
COc1ccc(CNC(=O)c2cnc3sc(N4CCCC4)nn3c2=O)c(OC)c1	/	4%	/	/	/	/
CCOC(=O)c1cnc(-n2nc(C)cc2C)nc1NCc1ccccc1	15%	1%	11	1.7µM*	1	-110%
CC(=O)c1ccc(S(=O)(=O)N(C)CCCC(=O)N2CCN(c3ncccn3)CC2)cc1	12µM*	-7%	/	?	/	/
COc1ccc(Nc2ccc3c(c2)=NC2(CCCCC2)[N+]=3[O-])cc1	?	-22%	59*	12µM*	26*	-60%

High-throughput results (PubChem)
